Molecules are shown by their SMILES. Inconclusive results are not listed. Values without a mark were called inactive. Calls of active or inactive are those of the source. Calls follow the shape of the dose curve; as a rule, active = well fitted cell-killing curve with a large enough effect; inconclusive = small, poorly fitted or top-dose-only effect; inactive = no such curve, though single readings can be large or run the other way.
Potency is read from the fitted curve at half-maximal effect.

A short description of this experiment: Cell Viability - LYMP2-001 (AID 921). Also: nearly all actives have a fitted effect of over 70% in size.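 As to activity change, negative = cytotoxic: 0% = DMSO only and full inhibition = tetraoctylammonium bromide control wells.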 The settings on record: LYMP2-001 lymphoblastoid cell viability; series mostly up to 92.2 µM; activity change, negative = cytotoxic: at the top concentration. An excerpt: NIH Chemical Genomics Center [NCGC]
NIH Molecular Libraries Screening Centers Network [MLSCN]
National Institutes of Environmental Health Sciences [NIEHS]
National Toxicology Program [NTP]
We have developed a 1536-well cell-based assay for quantitative high throughput screening (qHTS) against a number of cell lines to determine in vitro cytotoxicity of small molecules. This particular assay uses a human lymphoblastoid cell line (LYMP2-001) purchased from Coriell Institute for Medical Research.
NCGC Assay Protocol Summary:
The CellTiter-Glo luminescent cell viability assay (Promega) is a homogeneous method to measure the number of viable cells in culture. The end point readout of this assay is based on quantitation of intracellular ATP, an indicator of metabolic activity, using the luciferase reaction. Luciferase catalyzes the oxidation of beetle Luciferin to oxyluciferin and light in the presence of ATP. The luminescent signal is proportional to amount of ATP present.
Using the CellTiter-Glo luminescent cell viability assay, the amount of cellular ATP was measured in the lymphoblastoid cell line with complete culture medium following compound treatment for 24 hours. The assay was performed in opaque white Kalypsys 1536-well plates. In the screen, tetraoctylammonium bromide was used as positive control. Library compounds were measured for their ability to cause acute toxicity in the cell line, as reflected by a decrease in intracellular ATP levels, in a concentration-dependent manner. […] AC50 values were determined from concentration-response data modeled with the standard Hill equation.
qHTS protocol for CellTiter Glo lymphoblastoid cellular assay
[Step] [Parameter] [Value] [Description]
1. Reagent; 5 uL; 2500 lymphoblastoid cells/well
2. Time; 5 hr; 37 C incubation
4. Controls; 23 nL; Tetraoctylammonium bromide 6.4pM to 92 uM
5. Time; 24 hr; 37 C incubation
6. Reagent; 5 uL; CellTiter Glo reagent
7. Time; 30 min; Room Temperature
8. Detection; Luminescence; Viewlux plate reader
Keywords: cell viability, cytotoxicity, lymphoblastoid cell line, luminescence, NTPHTS, NTPHTS_NCGC, NIEHS, DSSTox, MLSMR, MLSCN, NIH Roadmap, qHTS, NCGC
For the molecule `CCCNC(=O)NS(=O)(=O)c1ccc(Cl)cc1`, the “activity change, negative = cytotoxic” value was -3.2%.
As to `CCn1cc(C(=O)O)c(=O)c2ccc(C)nc21`, the “activity change, negative = cytotoxic” value was -4.76%.
For `O=c1c(O)c(-c2ccc(O)cc2)oc2cc(O)cc(O)c12`, the “activity change, negative = cytotoxic” value was 6.57%.
`O=c1[nH]cnc2c1ncn2[C@H]1CC[C@@H](CO)O1`: the “activity change, negative = cytotoxic” value is 3.12%.
For `O=C(O)c1cc(O)c2c(c1)C(=O)c1cccc(O)c1C2=O`, the “activity change, negative = cytotoxic” value is -19.8%.
For `O=C1NC(=O)C(c2ccccc2)(c2ccccc2)N1`, the “activity change, negative = cytotoxic” value was -0.749%.
Turning to `CCCCC1C(=O)N(c2ccccc2)N(c2ccccc2)C1=O`, the “activity change, negative = cytotoxic” value was -0.428%.
Take `O=c1c(-c2ccc(O)cc2)coc2cc(O)ccc12`: the “activity change, negative = cytotoxic” value is -7.8%.
As to `O=c1cc(-c2ccc(O)cc2)oc2cc(O)cc(O)c12`, the “activity change, negative = cytotoxic” value is -44.6%.
As to `CC(=O)c1ccc(S(=O)(=O)NC(=O)NC2CCCCC2)cc1`, the “activity change, negative = cytotoxic” value is -1.62%.
`O=C(O)Cc1cccc2ccccc12`: the “activity change, negative = cytotoxic” value was 6.02%.
With `CN(C)CCC(c1ccccc1)c1ccccn1` (centres undefined), the “activity change, negative = cytotoxic” value is -14.8%.
Turning to `CC1=C(/C=C/C(C)=C/C=C/C(C)=C/C(=O)Nc2ccc(O)cc2)C(C)(C)CCC1`, the Potency was 39.8 µM (active).
Consider `CC(=O)O[C@]1(C(C)=O)CC[C@H]2[C@@H]3C=C(Cl)C4=CC(=O)[C@@H]5C[C@@H]5[C@]4(C)[C@H]3CC[C@@]21C`, for which the “activity change, negative = cytotoxic” value was -2.75%.

Source of the values: PubChem BioAssay (NCATS).
